Test results taken from PubChem BioAssay AID540361 (National Center for Advancing Translational Sciences (NCATS), 2011).
Inconclusive results are not listed. Values without a mark were called inactive. Calls follow the shape of the dose curve; as a rule, active = well fitted curve in the direction sought with a large enough effect; inconclusive = small, poorly fitted or top-dose-only effect, or another doubt; inactive = no such curve, though single readings can be large or run the other way.

biological target: Alpha-galactosidase A (Homo sapiens) (UniProt P06280); experiment: Activators of Human alpha-Glucosidase as a Potential Chaperone Treatment of Pompe Disease: Alpha-Galactosidase Counter Screen; conditions: purified human alpha-galactosidase, 4-MU fluorogenic substrate; series mostly up to 57.1 µM; activity change, negative = inhibition: at the top concentration
Text: Alpha-glucosidase is responsible for hydrolysis of terminal, non-reducing 1,4-linked alpha-D-glucose residues with release of alpha-D-glucose. It is a lysosomal hydrolase that is required for the degradation of a small percentage (1-3%) of cellular glycogen in human. Deficiency of this enzyme results in glycogen-storage disease type II (GSDII), also referred to as Pompe disease, an autosomal recessive disorder. Structurally normal glycogen is accumulated in lysosomes and cytoplasm in affected patients, primarily in muscle tissues. Excessive glycogen storage within lysosomes may interrupt normal functioning of other organelles and leads to cellular injury. In turn, this leads to enlargement and dysfunction of the entire organ involved (eg, cardiomyopathy and muscle weakness). It has reported that the improper folding and trafficking of alpha-glucosidase resulting from the genetic mutations may account for a significant number of Pompe patients. […] After screening for activators for alpha-glucosidase, we used this counter screen against alpha-galactosidase to test for specificity of the hits. NIH Chemical Genomics Center [NCGC] NIH Molecular Libraries Probe Production Centers Network [MLPCN] MLPCN Grant: MH086442-01 Assay Submitter (PI): Wei Zheng
This is a fluorogenic enzyme assay with 4-methylumbelliferyl-[…] as the substrate and human alpha-galactosidase as the enzyme preparation. Upon the hydrolysis of this fluorogenic substrate, the resulting product, 1. 4-methyllumbelliferone, can be excited at 365 nm and emits at 440 nm which can be detected by a standard fluorescence plate reader. Data were normalized to the controls for basal activity (without enzyme) and 100% activity (with enzyme). In the AC50 values were determined from concentration-response data modeled with the standard Hill equation. Assay buffer: 50 mM citric acid (titrated with potassium phosphate to pH 5.0), 0.005% Tween-20, pH 5.0. (pH 5.0 is an optimal condition for this enzyme assay) 1536-well assay protocol for the human alpha-galactosidase: (1) Add 2 ul/well of enzyme (4 nM final) (2) Add 23 nL compounds in DMSO solution. The final titration was 0.7 nM to 77 uM. (3) Add 1 ul of substrate (400 uM final) (4) Incubate at room temperature for 20 min. (5) Add 2 ul stop solution (1M NaOH and 1M Glycine mixture, pH 10) (6) Detect the assay plate in a ViewLux plate reader (PerkinElmer) with Ex=365 nm and Em=440nm. Keywords: Alpha-glucosidase, Pompe Disease, pharmacological chaperone, chaperone therapy, high throughput screening, alpha-glucosidase inhibitor, MLSMR, MLSCN, NIH Roadmap, qHTS and NCGC

Chain of Alpha-galactosidase A (Homo sapiens) (P06280 whole entry, looked up): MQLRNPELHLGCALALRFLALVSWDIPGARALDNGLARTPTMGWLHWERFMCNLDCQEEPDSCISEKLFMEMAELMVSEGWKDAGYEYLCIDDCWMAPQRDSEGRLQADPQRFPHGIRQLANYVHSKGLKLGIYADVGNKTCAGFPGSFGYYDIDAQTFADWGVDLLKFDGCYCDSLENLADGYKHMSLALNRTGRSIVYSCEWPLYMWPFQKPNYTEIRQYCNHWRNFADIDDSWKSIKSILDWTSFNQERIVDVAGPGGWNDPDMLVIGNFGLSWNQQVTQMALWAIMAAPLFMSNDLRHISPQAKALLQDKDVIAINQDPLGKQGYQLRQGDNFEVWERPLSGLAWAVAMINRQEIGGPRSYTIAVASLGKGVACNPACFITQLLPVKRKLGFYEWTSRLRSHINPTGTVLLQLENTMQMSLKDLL

Structure (SMILES)	activity change, negative = inhibition
COc1ccc(C#Cc2c[nH]c(=O)c3cncnc23)cc1OC	-8.98%
CCCN1CNc2c(c(=O)[nH]c(=S)n2CCC(C)(C)C)C1	0%
COc1ccc(CCn2c(=S)[nH]c(=O)c3c(C)cc(C)nc32)cc1OC	19.6%
CCCN1CNc2c(c(=O)[nH]c(=S)n2CCc2cccc(C)c2C)C1	0%
OCCNc1nc(-c2cccs2)nc2ccccc12	0%
c1csc(-c2nc(NCC3CCCO3)c3ccccc3n2)c1 (stereo unspecified)	0% [at 48.8 µM]
COc1ccc(CCn2c3c(c(=O)[nH]c2=S)CN(c2ccccc2)CN3)cc1OC	0%
CCCN1CNc2c(c(=O)[nH]c(=O)n2CCc2ccc(OC)c(OC)c2)C1	0.385%
COc1ccc(C#Cc2cnc(Cl)c3cncnc23)cc1OC	3.52% [at 48.8 µM]
CCCN1CNc2c(c(=O)[nH]c(=S)n2CCc2ccsc2)C1	0%
CCCN1CNc2c(c(=O)[nH]c(=S)n2Cc2ccc(OC)c(OC)c2)C1	0%
COc1ccc(CCn2c3c(c(=O)[nH]c2=S)CN(C(C)C)CN3)cc1OC	0%
COc1ccc(CCn2c3c(c(=O)[nH]c2=S)CN(C)CN3)cc1OC	0%
O=S(=O)(c1ccc(Cl)cc1)N1CCN(c2nc(Nc3cc(Cl)ccc3O)nc3ccccc23)CC1	0% [at 48.8 µM]
CCCN1CNc2c(c(=O)[nH]c(=S)n2CCc2c(C)cccc2C)C1	0%
COc1ccc(CCn2c(=S)[nH]c(=O)c3nccnc32)cc1OC	0%
CCCN1CNc2c(c(=O)[nH]c(=S)n2CCc2ccc3c(c2)OCCO3)C1	0%
CCCN1CNc2c(c(=O)[nH]c(=S)n2CCc2ccc(C)c(C)c2)C1	0%
COc1ccc(CCc2c[nH]c(=O)c3cncnc23)cc1OC	-5.98%
O=S(=O)(c1ccc(Cl)cc1)N1CCN(c2nc(-c3cccs3)nc3ccccc23)CC1	0%
CCCN1CNc2c(c(=O)[nH]c(=S)n2CCc2cc(C)ccc2C)C1	0%
